Laboratory results published in the supplement of paper PMC11417369.
± gives the standard deviation of the averaged measurements. Whole data set: some 25,000 sequences, median “ln(normalized median fluorescence intensity)” near 10, cut for the highest 2% near 12. The entries come from a sample that favours the highest values as a whole.

The sequences below were run on PfAP2-G AP2 domain (GST-tagged) (assay: gcPBM binding intensity (ln(normalized median fluorescence intensity)); higher = stronger DNA binding).
Method in brief: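 For binding intensity, the highest Masliner-normalised natural-log median intensity across replicate spots of either probe orientation was taken. Protein bound to the array was stained with Alexa488 anti-GST antibody and scanned at 488 nm. The protein, GST-tagged P. falciparum DNA-binding domains from E. coli at about 25 μg on average, had been applied for 1 h to an Agilent 4 × 180k array of primer-extended double-stranded 36-bp intergenic genomic probes and negative controls.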

Row | Sequence | gcPBM binding intensity (ln)
1 | TAAGAAATAAATAGTACACACATAGACACCCACCGA [CACACA_site1516] | 11.5 ± 0.93
2 | AAAAAAAAAAAAAAAAGTACACATCATTTTATGAAA [XGTACX_site1402] | 11.7 ± 0.76
3 | GTAATAATTTTTTGTAGTACACAAAAATTCATATTT [XGTACX_site2699] | 11.7 ± 1.1
4 | TGGAATAATCCGCGTACACACATATATATATTAAGA [CACACA_site4253] | 11.6 ± 0.87
5 | TTGTGTCATATATTTTGTAATCAAAATAATTTTATT [TGCATGCA_negctrl_site307] | 10.1 ± 0.37
6 | ATAATAAACATATATGTACACACATATACATATATA [CACACA_site8924] | 11.3 ± 0.94
7 | TCACATATATATTAATGTACATATATTTTTTATGTA [XGTACX_site5125] | 11.2 ± 0.54
8 | ATAGTCTTAATGACTACACACCTAACTATGCATGCA [CACACA_site5084] | 9.88
9 | TTTTTAATCCTTTGCGCATGTAAAATTATATATTTT [TGCATGCA_site306] | 10.1 ± 0.11
10 | TACTATGCCCCATATAAACACACAAATAAAAAGAAT [CACACA_site8857] | 10.2 ± 0.21
11 | TTTTTTATTTTTTGTTATATTTATAATAATTTATGA [XGTACX_negctrl_site260] | 9.58 ± 0.071
12 | AATTTATTAGATAGATGTACATTTTAATAAAAGTAG [XGTACX_site6819] | 11.1 ± 0.67
13 | ATAAATACATTAAAATGTACATAAAAATATTACTGG [XGTACX_site1484] | 11.2 ± 0.67
14 | ATAAATAAATAAAAGCGTACATATATATAAAATATA [XGTACX_site8107] | 11.6 ± 0.88
15 | TAAAAATGTGGACACACACACATATTTATATTTAAT [CACACA_site6827] | 11.4 ± 0.72
16 | TATATTATTATGCATAGTACGTACTGTGATAAGAAT [XGTACX_site2956] | 11.4 ± 0.8
17 | ATGTGTTGGGAAAAGGCATGCACTTTTTTTTTTTTT [TGCATGCA_site707] | 10.2 ± 0.11
18 | AAAAAAAAAAAAAAAACACACAATAAAGTAAAATTT [CACACA_site135] | 10.15 ± 0.049
19 | ATATAAATATTTATTAGTACACATTAGTGTAGTTTT [XGTACX_site4493] | 11.5 ± 0.88
20 | TAAAGAAAAAAATGTTGTACTTTATGAAACATATTT [XGTACX_site412] | 11.2 ± 0.79
21 | ACATATATATATATGTGTACATATTTATACAACAAT [XGTACX_site6660] | 11.6 ± 0.78
22 | CGAATATATTCTAGACGTACTATATAATATATATAT [XGTACX_site4953] | 11.1 ± 0.69
23 | TATATATTCCTCCATAGTACAATAATAAAGATAAAA [XGTACX_site5785] | 10.6 ± 0.35
24 | AAAGATAAAATATATACACACACATAAATACGTACA [CACACA_site8275] | 11.3 ± 0.88
25 | ATATGTATATATAAAAGTACGCGTAAAAAAAAAAAA [XGTACX_site5377] | 11.7 ± 1.3
